Results as given in PubChem BioAssay (EPA / NIEHS).
Active and inactive are the calls of the source. The calls were made as follows: active = hit-call score of the fitted dose curve at least 0.9, where 1 is the maximum; inactive = score below 0.9.

These compounds were tested against Hypoxia-inducible factor 1-alpha (Homo sapiens) (UniProt Q16665) (assay: ATG_HIF1a_CIS: Attagene CIS-FACTORIAL HepG2 Assay for human Hypoxia Inducible Factor 1 (HIF1A) (AID 2282951)). Details: HepG2 Attagene cis-factorial HIF1a reporter transcription; actives raise or lower the signal.
Sequence of Hypoxia-inducible factor 1-alpha (Homo sapiens) (Q16665 whole entry, looked up): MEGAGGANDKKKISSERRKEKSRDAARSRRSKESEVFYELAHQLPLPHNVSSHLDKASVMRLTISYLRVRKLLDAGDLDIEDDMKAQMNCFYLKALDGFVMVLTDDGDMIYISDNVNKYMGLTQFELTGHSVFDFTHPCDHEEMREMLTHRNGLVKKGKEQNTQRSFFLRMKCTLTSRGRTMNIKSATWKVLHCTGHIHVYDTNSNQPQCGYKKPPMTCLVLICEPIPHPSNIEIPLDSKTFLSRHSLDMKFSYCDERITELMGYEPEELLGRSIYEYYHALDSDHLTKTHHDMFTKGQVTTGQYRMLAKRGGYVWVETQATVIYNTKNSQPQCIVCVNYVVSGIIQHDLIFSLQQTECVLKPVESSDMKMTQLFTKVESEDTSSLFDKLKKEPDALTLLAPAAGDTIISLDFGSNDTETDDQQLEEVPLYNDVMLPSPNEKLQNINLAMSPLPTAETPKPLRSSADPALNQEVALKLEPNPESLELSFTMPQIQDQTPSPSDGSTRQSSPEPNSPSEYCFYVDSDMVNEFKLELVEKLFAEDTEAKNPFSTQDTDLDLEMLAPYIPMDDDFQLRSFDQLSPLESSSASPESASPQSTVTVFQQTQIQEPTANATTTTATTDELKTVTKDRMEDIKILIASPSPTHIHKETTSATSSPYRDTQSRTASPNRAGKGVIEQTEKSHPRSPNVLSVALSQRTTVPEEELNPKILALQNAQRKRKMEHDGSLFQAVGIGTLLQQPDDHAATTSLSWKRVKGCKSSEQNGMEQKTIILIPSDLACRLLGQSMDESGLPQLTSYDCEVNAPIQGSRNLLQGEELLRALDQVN
Outline: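 HepG2, transient cis-reporter library, 24 h dosing. RNA → RT (oligo dT) → PCR → 6-FAM primer extension → HpaI → CE. Bidirectional curve fit vs DMSO.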
With COCCOC(=O)c1ccccc1C(=O)OCCOC the outcome was “inactive”. For ON=C1CCCCC1, the outcome was “inactive”. In the case of COc1ccc(COC(C)=O)cc1, the outcome is reported as “inactive”. In the case of Nc1ccc(NCCO)c([N+](=O)[O-])c1, the outcome is reported as “inactive”. In the case of C=C(C)[C@H]1CC=C(C)C(=O)C1, the outcome is reported as “inactive”. For CCCCSCCCC, the outcome was “inactive”. N#Cc1ccc(CC(=O)c2cccc(C(F)(F)F)c2)cc1 was tested, and the outcome was “inactive”. NCCNc1cccc2ccccc12 was tested, and the AC50 was 100 µM (active). In the case of C=C(C)[C@@H]1CC=C(C)C(=O)C1, the outcome is reported as “inactive”. With CCOC(=O)C1OC1c1ccccc1 (centres undefined) the outcome was “inactive”. With [O-]n1ccccc1=S.[O-]n1ccccc1=S.[Zn+2] the outcome was “inactive”. In the case of CC1=NN(c2ccc(S(=O)(=O)O)cc2)C(=O)C1, the outcome is reported as “inactive”. For O=Cc1ccccc1S(=O)(=O)O, the outcome was “inactive”. With CC1(C)CCC[C@]2(C)[C@H]3CCO[C@]3(C)CC[C@@H]12 the outcome was “inactive”. C=CCOC(=O)CCCCCC was tested, and the outcome was “inactive”. C[Si](C)(C)O[Si](C)(C)C was tested, and the outcome was “inactive”. C1=CC2C3C=CC(C3)C2C1 (centres undefined) was tested, and the outcome was “inactive”. In the case of Cc1ccc2c(c1)C(=O)OC2=O, the outcome is reported as “inactive”. CC(C)(N=C=O)c1cccc(C(C)(C)N=C=O)c1 was tested, and the outcome was “inactive”. CCCC(=O)OC(C)(C)Cc1ccccc1 was tested, and the outcome was “inactive”. With CCOc1ccc(NC(=O)CC(C)=O)cc1 the AC50 was 30.4 µM (active). For C=CCCC(=O)/C=C/C1C(C)=CCCC1(C)C (centres undefined), the outcome was “inactive”. In the case of CCCCCCC(CO)CCCC (centres undefined), the outcome is reported as “inactive”. For CC(C)C(OC(=O)c1ccccc1)C(C)(C)COC(=O)c1ccccc1 (centres undefined), the outcome was “inactive”. With CCCSc1ccc2nc(NC(=O)OC)[nH]c2c1 the outcome was “inactive”. CCCC(=O)c1ccccc1 was tested, and the outcome was “inactive”. In the case of C=C(C)C1CC=C(C)C(=O)C1 (centres undefined), the outcome is reported as “inactive”. With CN1CCOCC1 the outcome was “inactive”. With C#CC(C)(O)CC(C)C (centres undefined) the outcome was “inactive”. In the case of CCOC(=O)C(C#N)=C(c1ccccc1)c1ccccc1, the AC50 is reported as 19.8 µM (active). With CCC(C)=O the outcome was “inactive”. In the case of Cc1occc(=O)c1OC(=O)C(C)C, the outcome is reported as “inactive”. For O=C(O)CCCCCCCCC(=O)O, the outcome was “inactive”. In the case of N[C@@H](Cc1cc(I)c(Oc2cc(I)c(O)c(I)c2)c(I)c1)C(=O)O, the AC50 is reported as 18.9 µM (active). For C=CCCCCCCCCCC, the outcome was “inactive”. With C=C[Si]1(C)O[Si](C)(C=C)O[Si](C)(C=C)O[Si](C)(C=C)O1 (centres undefined) the outcome was “inactive”. With CC1=CC[C@@]23C[C@@H]1C(C)(C)[C@@H]2CC[C@H]3C the outcome was “inactive”. With Cc1ccc(-c2ccccc2)cc1 the outcome was “inactive”. For CCC1(C)NC(=O)NC1=O (centres undefined), the outcome was “inactive”.
